Reference: PubChem BioAssay
Activity calls are given as the source filed them.

Legend:
[1] = test system: Plasmodium falciparum Sir2 (PF13_0152, Sir2A); test: Plasmodium falciparum Sir2A binding compounds – biochemical, small-molecule microarray, 635 nm fluorescence, primary screen (AID 1098); conditions: fluorescence 635 nm, higher = more signal;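 also: score merges spot fluorescence intensity with its signal-to-noise ratio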
[2] = probe aDKK1 binding to arrayed compounds – biochemical, biotinylated probe, 635/667 nm fluorescence, primary screen (AID 1099); conditions: small-molecule microarray, higher = more signal;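 also: score merges 667nm spot fluorescence with signal to noise across triplicate slides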
[3] = probe aCHRDL2 binding to arrayed compounds – biochemical, biotinylated probe, 635/667 nm fluorescence, primary screen (AID 1100); conditions: small-molecule microarray, higher = more signal
[4] = change in splice reporter luminescence, either direction, cell-based, HEK293, spliceosome inhibition project, primary screen (AID 1101); conditions: HEK293 splicing luciferase reporter, 24 h, higher = more signal, called active from +8 up or from −8 down;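 also: HEK293 cells carrying a splicing-competent luciferase reporter gene; test concentration not given here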
[5] = target: Fibroblast growth factor 10 (Homo sapiens) (UniProt O15520); test: compounds binding fibroblast growth factor 10 – biochemical, small-molecule microarray, 635 nm fluorescence, primary screen (AID 1102); conditions: FGF10 binding, fluorescence 635 nm, higher = more signal
Chain of Fibroblast growth factor 10 (Homo sapiens) (O15520 whole entry, looked up): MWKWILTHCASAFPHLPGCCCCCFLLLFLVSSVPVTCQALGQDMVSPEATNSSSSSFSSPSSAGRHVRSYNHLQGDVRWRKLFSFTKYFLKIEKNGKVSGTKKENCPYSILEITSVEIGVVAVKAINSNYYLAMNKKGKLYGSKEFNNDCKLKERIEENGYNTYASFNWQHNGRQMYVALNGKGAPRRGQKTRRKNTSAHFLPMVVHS

[6] = test system: glycogen synthase kinase-3 (GSK3A per assay name; protocol says GSK3B); test: compounds binding glycogen synthase kinase-3 – biochemical, small-molecule microarray, 635 nm fluorescence, GSK3A, primary screen (AID 1103); conditions: fluorescence 635 nm, higher = more signal; also: the record names both GSK3A and GSK3B
[7] = target: Epidermal growth factor receptor (Homo sapiens) (UniProt P00533); test: compounds binding epidermal growth factor receptor – biochemical, small-molecule microarray, 635 nm fluorescence, primary screen (AID 1104); conditions: EGFR binding, higher = more signal;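 also: score merges 667 nm emission intensity with spot signal to noise over triplicate slides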
Chain of Epidermal growth factor receptor (Homo sapiens) (P00533 whole entry, looked up): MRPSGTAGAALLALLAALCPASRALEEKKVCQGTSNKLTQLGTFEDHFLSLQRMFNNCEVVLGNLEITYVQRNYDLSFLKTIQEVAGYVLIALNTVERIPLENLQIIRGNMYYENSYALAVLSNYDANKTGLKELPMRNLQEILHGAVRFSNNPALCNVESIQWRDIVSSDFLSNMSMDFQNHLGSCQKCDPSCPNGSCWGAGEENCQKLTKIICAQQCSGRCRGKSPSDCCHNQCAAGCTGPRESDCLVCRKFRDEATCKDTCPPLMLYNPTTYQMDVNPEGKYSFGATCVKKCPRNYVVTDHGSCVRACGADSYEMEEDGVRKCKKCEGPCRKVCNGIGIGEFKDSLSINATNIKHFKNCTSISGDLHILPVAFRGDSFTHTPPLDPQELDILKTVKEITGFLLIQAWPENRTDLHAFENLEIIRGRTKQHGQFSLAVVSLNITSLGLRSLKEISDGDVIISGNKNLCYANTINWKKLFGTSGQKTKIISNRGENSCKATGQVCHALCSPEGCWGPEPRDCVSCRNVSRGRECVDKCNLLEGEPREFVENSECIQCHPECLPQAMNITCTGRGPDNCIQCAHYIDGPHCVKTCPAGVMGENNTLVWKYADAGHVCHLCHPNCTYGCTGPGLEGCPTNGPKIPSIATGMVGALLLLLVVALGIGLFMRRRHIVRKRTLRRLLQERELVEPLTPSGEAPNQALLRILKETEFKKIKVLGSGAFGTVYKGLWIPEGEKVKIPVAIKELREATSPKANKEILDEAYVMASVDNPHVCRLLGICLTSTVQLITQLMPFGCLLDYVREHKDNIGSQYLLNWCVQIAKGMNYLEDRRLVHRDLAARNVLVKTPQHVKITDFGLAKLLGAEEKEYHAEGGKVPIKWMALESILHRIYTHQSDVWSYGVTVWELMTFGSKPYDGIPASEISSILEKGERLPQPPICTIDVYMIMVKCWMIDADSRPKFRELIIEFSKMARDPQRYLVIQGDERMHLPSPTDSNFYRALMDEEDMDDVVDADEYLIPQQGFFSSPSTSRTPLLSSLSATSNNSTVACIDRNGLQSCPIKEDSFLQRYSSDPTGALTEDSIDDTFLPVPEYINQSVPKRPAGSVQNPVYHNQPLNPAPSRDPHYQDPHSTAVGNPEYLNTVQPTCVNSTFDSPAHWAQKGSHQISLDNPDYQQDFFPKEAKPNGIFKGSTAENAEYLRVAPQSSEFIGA

[8] = target: Follistatin-related protein 3 (Homo sapiens) (UniProt O95633); test: compounds binding follistatin-related protein 3 – biochemical, small-molecule microarray, 635 nm fluorescence, primary screen (AID 1105); conditions: FSTL3 binding, higher = more signal;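 also: score merges emission near 667 nm and signal to noise per printed spot across three slides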
Chain of Follistatin-related protein 3 (Homo sapiens) (O95633 whole entry, looked up): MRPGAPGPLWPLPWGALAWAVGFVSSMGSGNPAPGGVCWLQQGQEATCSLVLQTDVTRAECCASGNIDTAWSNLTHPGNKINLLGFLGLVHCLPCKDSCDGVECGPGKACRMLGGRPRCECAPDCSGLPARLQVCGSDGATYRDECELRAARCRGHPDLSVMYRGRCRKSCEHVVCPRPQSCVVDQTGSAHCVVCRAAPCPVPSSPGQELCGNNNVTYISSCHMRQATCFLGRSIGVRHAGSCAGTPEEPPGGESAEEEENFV

[9] = target: Dickkopf-related protein 1 (Homo sapiens) (UniProt O94907); test: small molecules binding DKK1 protein – biochemical, small-molecule microarray, 635 nm fluorescence scan, primary screen (AID 1106); conditions: higher = more signal;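 also: score merges emission near 667 nm with signal to noise over three replicate slides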
Chain of Dickkopf-related protein 1 (Homo sapiens) (O94907 whole entry, looked up): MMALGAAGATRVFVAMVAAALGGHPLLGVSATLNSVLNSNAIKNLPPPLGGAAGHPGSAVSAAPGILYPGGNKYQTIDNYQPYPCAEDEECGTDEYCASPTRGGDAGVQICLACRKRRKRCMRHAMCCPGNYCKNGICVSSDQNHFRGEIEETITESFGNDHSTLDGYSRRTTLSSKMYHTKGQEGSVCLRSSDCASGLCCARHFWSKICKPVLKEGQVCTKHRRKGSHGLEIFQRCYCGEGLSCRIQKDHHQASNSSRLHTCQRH

[10] = test system: Inhibin beta A chain (activin A); test: small molecules binding activin A – biochemical, small-molecule microarray, 635 nm fluorescence scan, primary screen (AID 1107); conditions: INHBA, higher = more signal;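 also: mouse activin A protein probed at 4.33 µg/mL on printed slides; score merges bound-protein fluorescence near 667 nm with spot signal-to-noise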
[11] = test system: Human papillomavirus type 1a protein E7 (residues 44-93); test: small molecules binding HPV E7 44-93 – biochemical, small-molecule microarray, residues 44-93, 635 nm fluorescence, primary screen (AID 1108); conditions: fluorescence 635 nm, higher = more signal;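 also: E7 fragment applied at 1 µg/mL in TBST for 1 h at 4 C; score combines spot fluorescence with its signal to noise ratio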
[12] = hepatitis C replication reporter changes, two-sided – Huh7 cells, luciferase reporter, HCV replication inhibitor project, primary screen (AID 1109); conditions: Huh7 HCV replicon luciferase reporter, 48 h; higher = more signal;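 also: huh7 hepatoma cells harbouring a luciferase neomycin HCV replicon reporter; luciferase luminescence as measure of HCV replicon replication; test concentration not given here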
[13] = target: Left-right determination factor 2 (Homo sapiens) (UniProt O00292); test: small molecules binding LEFTY2 protein – biochemical, small-molecule microarray, 635 nm fluorescence scan, primary screen (AID 1110); conditions: higher = more signal
Chain of Left-right determination factor 2 (Homo sapiens) (O00292 whole entry, looked up): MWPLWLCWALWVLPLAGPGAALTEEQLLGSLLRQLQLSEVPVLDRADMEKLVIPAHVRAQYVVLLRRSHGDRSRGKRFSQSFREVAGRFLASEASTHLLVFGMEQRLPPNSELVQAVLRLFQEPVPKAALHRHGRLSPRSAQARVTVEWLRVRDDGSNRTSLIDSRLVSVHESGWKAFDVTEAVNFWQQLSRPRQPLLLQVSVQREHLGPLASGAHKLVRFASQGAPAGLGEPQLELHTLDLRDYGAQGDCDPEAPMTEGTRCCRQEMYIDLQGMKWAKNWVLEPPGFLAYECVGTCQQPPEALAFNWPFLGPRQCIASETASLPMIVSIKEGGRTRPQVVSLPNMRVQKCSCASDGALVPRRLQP

[14] = target: Calmodulin-1 (Homo sapiens) (UniProt P0DP23); test: small molecules binding calmodulin-1 with EGTA – biochemical, small-molecule microarray, Cy5-labelled CALM1, profiling panel (AID 1111); conditions: Cy5-CALM1 binding fluorescence, higher = more signal;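 also: labelled calmodulin applied in Tris saline Tween buffer holding calcium plus EGTA and DTT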
[15] = target: Calmodulin-1 (Homo sapiens) (UniProt P0DP23); test: small molecules binding Ca-loaded calmodulin-1 – biochemical, small-molecule microarray, Cy5-labelled CALM1, plus calcium, artefact control for SMM control-protein annotation, profiling panel (AID 1112); conditions: Cy5-CALM1 binding fluorescence, higher = more signal;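 also: score merges spot fluorescence with signal to noise from triplicate slides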
[16] = probe aWnt5a binding to arrayed compounds – biochemical, biotinylated probe, 635/667 nm fluorescence, primary screen (AID 1113); conditions: small-molecule microarray, higher = more signal;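 also: score merges 667 nm fluorescence intensity with signal-to-noise per printed feature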
[17] = probe aShh binding to arrayed compounds – biochemical, biotinylated probe, 635/667 nm fluorescence, primary screen (AID 1114); conditions: small-molecule microarray, higher = more signal;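 also: probe is biotin-labelled aShh protein from a stem cell growth factor screen; measures binding of labelled protein to compounds printed on the slide; score merges feature fluorescence at 667 nm with signal-to-noise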
[18] = probe aNog binding to arrayed compounds – biochemical, biotinylated probe, 635/667 nm fluorescence, primary screen (AID 1115); conditions: small-molecule microarray, higher = more signal;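 also: probe is biotinylated aNog protein used at 0.15 µg/mL for 1 h at 4 C; z-score combines 667 nm fluorescence of each spot with its signal to noise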
[19] = target: Torsin-1A-interacting protein 1 (Homo sapiens) (UniProt Q5JTV8); test: compound microarray binding of lysate hLAP1 – cell lysate, small-molecule microarray, COS7 lysate, 635/667 nm fluorescence, primary screen (AID 1116); conditions: 635 nm fluorescence, higher = more signal
Chain of Torsin-1A-interacting protein 1 (Homo sapiens) (Q5JTV8 whole entry, looked up): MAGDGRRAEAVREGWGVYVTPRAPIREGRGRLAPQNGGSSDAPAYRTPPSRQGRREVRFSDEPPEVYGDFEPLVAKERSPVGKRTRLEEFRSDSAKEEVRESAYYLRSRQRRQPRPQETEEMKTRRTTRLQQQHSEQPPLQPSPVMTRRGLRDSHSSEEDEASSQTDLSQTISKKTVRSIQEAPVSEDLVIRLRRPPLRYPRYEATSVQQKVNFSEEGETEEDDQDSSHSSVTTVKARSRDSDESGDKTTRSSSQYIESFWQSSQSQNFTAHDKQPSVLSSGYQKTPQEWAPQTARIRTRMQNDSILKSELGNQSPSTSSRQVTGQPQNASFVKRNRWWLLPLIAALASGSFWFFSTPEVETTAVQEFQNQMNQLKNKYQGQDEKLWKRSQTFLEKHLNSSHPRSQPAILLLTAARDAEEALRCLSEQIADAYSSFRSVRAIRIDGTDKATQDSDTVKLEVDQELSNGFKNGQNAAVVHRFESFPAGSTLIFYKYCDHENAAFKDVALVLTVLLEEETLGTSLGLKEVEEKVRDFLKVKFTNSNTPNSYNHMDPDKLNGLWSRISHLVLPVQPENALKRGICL

[20] = target: Alpha-bungarotoxin (Bungarus multicinctus) (UniProt P60615); test: compounds binding labelled alpha-BTX control protein – biochemical, small-molecule microarray, Alexa647 label, 635/667 nm fluorescence, artefact control for SMM control protein annotation, profiling panel (AID 1117); conditions: alpha-BTX-A647 binding fluorescence, higher = more signal
Chain of Alpha-bungarotoxin (Bungarus multicinctus) (P60615 whole entry, looked up): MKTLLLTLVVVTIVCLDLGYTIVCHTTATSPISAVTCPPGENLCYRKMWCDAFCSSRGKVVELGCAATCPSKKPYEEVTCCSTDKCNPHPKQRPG

Structure (SMILES) | composite z-score [1] | composite z-score [2] | composite z-score [3] | z-score [4] | composite z-score [5] | composite z-score [6] | composite z-score [7] | composite z-score [8] | composite z-score [9] | composite z-score [10] | composite z-score [11] | z-score [12] | composite z-score [13] | composite z-score [14] | composite z-score [15] | composite z-score [16] | composite z-score [17] | composite z-score [18] | composite z-score [19] | composite z-score [20]
COC(=O)[C@@]1(Cc2ccc(F)cc2)[C@H]2c3cc(C(=O)N(C)C)n(Cc4cc(F)cc5c4OCOC5)c3C[C@H]2CN1C(=O)c1ccccc1 | 0.743 | 1.25 | 1.25 | -1.26 (inactive) | 0.87 | 0.427 | 0.105 | 0.913 | -0.171 | 0.677 | 1.41 | -1.81 | 0.011 | 1.68 | 0.0074 | -0.001 | 0.0856 | 0.468 | 0.822 | 1.04
COCCOC(=O)N1C(=O)[C@@]2(c3cc(C#Cc4ccc(OC)cc4)ccc31)[C@H](C(=O)Nc1nc3ccccc3s1)[C@H]1C(=O)O[C@H](c3ccccc3)[C@H](c3ccccc3)N1[C@@H]2c1ccc(OCCO)cc1 | 0.557 | -0.135 | -0.571 | -0.653 (inactive) | 1.37 | 1.28 | 0.654 | 1.38 | 0.901 | 0.0865 | 1.17 | -2.19 | 0.785 | 0.762 | -0.621 | -0.0704 | -0.223 | -0.268 | 0.179 | 1
C=C[C@@H](COC(C)=O)N(C(=O)OC(C)(C)C)S(=O)(=O)c1ccc(Br)cc1 | 0.732 | 0.311 | -0.152 | 0.446 (inactive) | 1.18 | 1.23 | 0.837 | 1.45 | 2.14 | 0.824 | 0.789 | 0.429 | 1.27 | 0.486 | 0.367 | 0.0973 | -0.141 | -0.0317 | 1.06 | 1.32
COC(=O)c1nc2oc1CC[C@@H](CO)NC(=O)N(C)Cc1cnnn1C[C@H](Cc1ccccc1)NC2=O | 1.81 | -0.148 | 0.106 | -0.495 (inactive) | -0.0412 | -1.05 | -0.913 | 0.228 | -0.682 | 0.139 | -0.367 | -0.421 | -1.07 | -0.677 | -0.319 | -0.159 | -0.0035 | -0.321 | 0.122 | 1.25
C[C@]1(C(=O)NC2CC2)c2ccccc2C(=O)N(Cc2ccccc2)[C@H]1c1ccc(CO)cc1 | 1.13 | 0.432 | 0.951 | -0.502 (inactive) | -1.01 | -0.84 | -1.12 | -0.761 | -0.594 | -0.0478 | -0.614 | -0.582 | -1.25 | -0.875 | -0.629 | -0.148 | -0.352 | 0.113 | -0.0199 | -1.02
O=C1O[C@@H](c2ccccc2)[C@@H](c2ccccc2)N2[C@@H](c3ccc(O)cc3)[C@]3(C(=O)Nc4ccc(C#CC5=CCCCC5)cc43)[C@@H](C(=O)NC[C@H](O)c3ccccc3)[C@H]12 | 1.12 | 0.603 | 0.757 | -1.41 (inactive) | 1.41 | 1.28 | 0.829 | 1.42 | 1.49 | 1.02 | 1.4 | -1.31 | 0.915 | 1.11 | 0.293 | 0.0964 | -0.0769 | 0.654 | 1.52 | 0.774
COC(=O)c1c2oc(c1C(=O)OC)C(=O)N(Cc1ccccc1)Cc1cn(nn1)C[C@H](Cc1ccccc1)NC(=O)N[C@H](CO)CC2 | 0.909 | -0.0239 | -0.342 | -2.12 (inactive) | 0.247 | 0.278 | 0.0933 | 0.111 | -0.0193 | 0.0809 | 0.196 | -0.533 | 0.269 | -0.201 | -0.464 | -0.0194 | -0.367 | -0.359 | 0.678 | -0.129
O=C(NCc1ccccc1)[C@@H]1c2ccccc2C(=O)N(Cc2ccccc2C(F)(F)F)[C@H]1c1ccc(CO)cc1 | 1.61 | -0.299 | 0.752 | -0.452 (inactive) | 0.112 | -0.076 | -0.406 | -0.45 | -1.09 | 0.212 | 0.966 | 0.129 | -0.948 | -0.526 | -0.317 | -0.252 | -0.419 | -0.383 | -0.934 | -0.166
COC(=O)[C@@]1(Cc2ccccc2)[C@H]2c3cc(C(=O)N(C)C)n(CCc4ccc(O)c(OC)c4)c3C[C@H]2CN1C(=O)c1ccccc1 | 0.0108 | 1.32 | 0.379 | 0.905 (inactive) | 0.626 | 0.652 | 0.569 | 0.37 | 0.358 | -0.0861 | 0.351 | -0.261 | 0.38 | 0.89 | -0.136 | 0.583 | 1.49 | 0.974 | 0.279 | 0.19
C=CCNC(=O)[C@H]1[C@@H]2C(=O)O[C@@H](c3ccccc3)[C@@H](c3ccccc3)N2[C@@H](c2ccc(O)cc2)[C@]12C(=O)N(C(=O)OCCOC)c1ccccc12 | 1.27 | -0.689 | -0.0623 | -1.59 (inactive) | 1.24 | 0.226 | 1.11 | 0.552 | 0.298 | 0.204 | 1.42 | -0.585 | 0.18 | 0.763 | -0.0816 | -0.0573 | -0.331 | -0.206 | 0.793 | 0.712
C=CCN1C(=O)[C@@]2(O[C@@H](CCn3cc([C@H](O)c4ccccc4)nn3)[C@H]([Si](C)(C)c3ccc(OC)cc3)[C@H]2C)c2cc(N3CCC3=O)ccc21 | 1.43 | 0.0289 | 0.257 | -0.429 (inactive) | 0.216 | -0.0371 | -0.0844 | -0.296 | -0.0607 | 0.289 | 0.627 | -3.39 | 0.225 | 0.249 | 0.294 | -0.15 | -0.138 | 0.15 | 0.116 | 0.359
